A short description of the assay: M. tuberculosis growth inhibition, HTS (AID 1259417).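 Further: bacteria grown with compound for 5 days at 37 °C.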 Particulars: stronger effect = higher value, concentration not given here.
Where [1] appears, read: M. tuberculosis DsRed fluorescence growth inhibition.
Where [2] appears, read: M. tuberculosis growth inhibition.

Molecules are shown by their SMILES. Out of some 1,100 compounds screened, about 760 (69%) were called active. How the calls were made is not given here. So high a share suggests a set chosen from earlier hits. The list shows a part of the results.

As for `c1ccc(C2=Nc3ccccc3OC2)cc1`, the inhibition (commonly the drop in the measured response relative to a control, in per cent) runs as follows: under setting [1], 97.6% (active); under setting [2], 97.5%.
Take `O=C(Nc1nnc(-c2ccc3c(c2)CCCC3)o1)c1ccccc1F`: the inhibition reads like this: under setting [1], 49% (active); under setting [2], 79.6%.
For the compound `c1ccc2c(NCCc3c[nH]c4ccccc34)c3ccccc3nc2c1`, the inhibition reads like this: under setting [1], 27.2% (active); under setting [2], 59.7%.
`COC(=O)c1ccc(NC(=O)CSc2nc(-c3ccccc3C)ns2)cc1`: the inhibition reads like this: under setting [1], 15.6% (active); under setting [2], 32.6%.
On the same counts, the results for `CCOC(=O)C1CCCN(c2ccc([N+](=O)[O-])c3nonc23)C1` (configuration not stated) are 29.3% (active) and 67.6%.
As to `[O-][n+]1onc2c3cc(-c4ccccc4)nnc3ccc21`, the inhibition reads like this: under setting [1], 80.6% (active); under setting [2], 96.7%.
On the same counts, the results for `CC(C)(C)C(=O)/C=C/Nc1ccccc1O` are 99.2% (active) and 98.5%.
In the same order, the values of `O=C(/C=C/c1cccc([N+](=O)[O-])c1)c1cccs1` are 94.6% (active) and 96.5%.
As for `O=C(NC(=S)N1CCc2ccccc21)c1ccccc1`, the inhibition reads like this: under setting [1], 20.8% (inactive); under setting [2], 20.4%.
On the same counts, the results for `Cc1ccc(-c2nnc(NC(=O)c3ccc([N+](=O)[O-])o3)o2)c(C)c1` are 97.8% (active) and 98.1%.
On to `COc1ccc(Cc2nn3c(-c4ccccc4)nnc3s2)cc1`, for which the inhibition reads like this: under setting [1], 100% (active); under setting [2], 100%.
On to `Cc1ccc(-c2[nH]c3ccccc3c2SCCNC(=O)c2cc3ccccc3oc2=O)cc1`, for which the inhibition under setting [1] was -0.558% (inactive) and the inhibition under setting [2] is -17.6%.
In the same order, the values of `O=C(CSc1nnc(CNc2cccc(Cl)c2)o1)OC1CCCCC1` are 68.9% (active) and 81.6%.
On the same counts, the results for `CC(=NNc1nc(C)c(C)s1)c1ccc(Br)cc1` are 96.2% (active) and 89.4%.
In the same order, the values of `CC1CC(C)CN(C(=O)COC(=O)c2cc3ccccc3cc2O)C1` (configuration not stated) are 36.3% (active) and 90.7%.
Regarding `CNC(=O)c1c(NC(=O)c2cccc(C)c2)sc2c1CCC2`, the inhibition is 9.53% (inactive) under setting [1] and -24.5% under setting [2].
On the same counts, the results for `Cc1nc2c(-c3ccc(Cl)cc3)cnn2c(N)c1-c1ccccc1` are 13.8% (inactive) and -1.8%.
As to `Cc1ccc(-c2nnc3sc(CCc4ccccc4)nn23)cc1`, the inhibition was 100% (active) under setting [1] and 100% under setting [2].
In the same order, the values of `Cc1ccc(-c2nnc(NC(=O)c3ccccc3Br)o2)c(C)c1` are 6.55% (inactive) and 19.3%.
Take `COC(=O)COc1ccc(NC(=O)c2ccccc2C)cc1`: the inhibition runs as follows: under setting [1], 83.1% (active); under setting [2], 93.5%.
In the same order, the values of `COC(=O)c1c(NC(=O)c2c(F)cccc2F)sc2c1CCC(C(C)(C)C)C2` (configuration not stated) are 0.929% (inactive) and -6.55%.
Regarding `O=C(Nc1nnc(-c2ccc3c(c2)CCCC3)o1)c1ccc([N+](=O)[O-])s1`, the inhibition is 79% (active) under setting [1] and 93.9% under setting [2].
In the same order, the values of `CC(C)(C)c1ccc(C(=O)Nc2nnc(-c3cccnc3)o2)cc1` are 83.8% (active) and 89.3%.
`O=C(CSc1nnc(Cc2ccccc2)o1)Nc1ccc2c(c1)OCO2`: the inhibition runs as follows: under setting [1], 5.38% (inactive); under setting [2], -1.39%.
On the same counts, the results for `O=S1(=O)C=C(Sc2nnc(-c3ccncc3)o2)c2ccccc21` are 100% (active) and 101%.
In the same order, the values of `COC(=O)CSc1nc2ccccc2nc1SCC(=O)OC` are 11.6% (active) and 37.2%.

The record behind these values is PubChem BioAssay AID1259417 (TB Discovery Research, Infectious Disease Research Institute, 2018).
